# Test results: PubChem BioAssay (NCATS)
# Records with an inconclusive call do not appear. A call without a number means that no potency is given here. Active and inactive are the calls of the source. Unless noted, calls follow the shape of the dose curve; as a rule, active = well fitted curve in the direction sought with a large enough effect; inconclusive = small, poorly fitted or top-dose-only effect, or another doubt; inactive = no such curve, though single readings can be large; an effect the other way counts as inactive or inconclusive. Residues, ends and D or L forms follow the SMILES beside them. *: point of attachment. Cbz = O=C(OCc1ccccc1)*
# Key:
# [1] = qHTS for differential inhibitors of proliferation of Plasmodium falciparum line D10 (AID 1877); conditions: series mostly up to 28.7 µM;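 also: parasites grown with compound for 72 h before DNA staining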; also: potency is read from the fitted curve at half-maximal effect
# [2] = qHTS for differential inhibitors of proliferation of Plasmodium falciparum line Dd2 (AID 1882); conditions: Potency: Plasmodium falciparum Dd2 proliferation inhibition; series mostly up to 28.7 µM; also: nearly all actives have a fitted effect of over 65% in size; also: potency is read from the fitted curve at half-maximal effect
# In short: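 Dd2-infected erythrocytes (0.3% parasitemia, 2.5% hematocrit final) incubated with compound 72 h at 37 C, 5% CO2; lysed with saponin/Triton buffer containing SYBR Green I, incubated overnight in the dark, then read by fluorescence (485/535 nm). Normalized to 0.29 uM artemisinin and DMSO.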
# [3] = qHTS for differential inhibitors of proliferation of Plasmodium falciparum line W2 (AID 1883); conditions: Potency: Plasmodium falciparum W2 proliferation inhibition; series mostly up to 28.7 µM;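 also: parasites grown with compound for 72 h before lysis and staining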; also: potency is read from the fitted curve at half-maximal effect
# [4] = qHTS for differential inhibitors of proliferation of Plasmodium falciparum line HB3 (AID 1886); conditions: Potency: Plasmodium falciparum HB3 proliferation inhibition; series mostly up to 28.7 µM;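 also: parasites grown with compound for 72 h before SYBR Green readout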; also: potency is read from the fitted curve at half-maximal effect
# [5] = qHTS Assay for Modulators of Human Peripheral Myelin Protein 22 (PMP22) Expression/Activity (AID 1967; active = well fitted curve in the direction sought with a large enough effect in the signal ratio; the % refers to the signal ratio); conditions: Cell-based PMP22 reporter, dual-color luciferase ratio, 0% = compound-free control cells, mouse Pmp22 promoter in mouse Schwann cells; series mostly up to 115 µM
# In short: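 Quantitative HTS in a mouse Schwann cell line expressing dual click beetle luciferases: Pmp22 promoter (green) and control EF-alpha promoter (red). After 24h treatment, corrected green/red signal ratio gave %Activity relative to untreated cells.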
# [6] = biological target: Ferritin light chain (Equus caballus) (UniProt P02791); assay: qHTS Validation Assay for Identification of Novel General Anesthetics (AID 2323); conditions: horse apoferritin, anesthetic-site fluorescent probe displacement; series mostly up to 76.9 µM; also: potency is read from the fitted curve at half-maximal effect
# Sequence of Ferritin light chain (Equus caballus) (P02791 2-175 limits assumed): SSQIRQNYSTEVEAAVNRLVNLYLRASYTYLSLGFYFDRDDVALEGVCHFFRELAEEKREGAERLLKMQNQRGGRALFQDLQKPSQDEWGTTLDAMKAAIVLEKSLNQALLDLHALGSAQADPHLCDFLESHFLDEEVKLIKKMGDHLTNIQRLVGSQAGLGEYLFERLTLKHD
# In short: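 Apoferritin from horse spleen (10 uM) was mixed with 1-aminoanthracene at 50% saturation in PBS, then compounds were added. After 10 min at room temperature, fluorescence was read (ex 380 nm, em 535 nm) and normalized to free-probe and complex controls.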
# [7] = biological target: ATP-dependent DNA helicase Q1 (Homo sapiens) (UniProt P46063); assay: qHTS Validation Assay for Inhibitors of RecQ-Like Dna Helicase 1 (RECQ1) (AID 2353); conditions: recombinant RECQ1 helicase DNA unwinding assay; series mostly up to 25.6 µM; also: potency is read from the fitted curve at half-maximal effect
# Sequence of ATP-dependent DNA helicase Q1 (Homo sapiens) (P46063 whole entry, looked up): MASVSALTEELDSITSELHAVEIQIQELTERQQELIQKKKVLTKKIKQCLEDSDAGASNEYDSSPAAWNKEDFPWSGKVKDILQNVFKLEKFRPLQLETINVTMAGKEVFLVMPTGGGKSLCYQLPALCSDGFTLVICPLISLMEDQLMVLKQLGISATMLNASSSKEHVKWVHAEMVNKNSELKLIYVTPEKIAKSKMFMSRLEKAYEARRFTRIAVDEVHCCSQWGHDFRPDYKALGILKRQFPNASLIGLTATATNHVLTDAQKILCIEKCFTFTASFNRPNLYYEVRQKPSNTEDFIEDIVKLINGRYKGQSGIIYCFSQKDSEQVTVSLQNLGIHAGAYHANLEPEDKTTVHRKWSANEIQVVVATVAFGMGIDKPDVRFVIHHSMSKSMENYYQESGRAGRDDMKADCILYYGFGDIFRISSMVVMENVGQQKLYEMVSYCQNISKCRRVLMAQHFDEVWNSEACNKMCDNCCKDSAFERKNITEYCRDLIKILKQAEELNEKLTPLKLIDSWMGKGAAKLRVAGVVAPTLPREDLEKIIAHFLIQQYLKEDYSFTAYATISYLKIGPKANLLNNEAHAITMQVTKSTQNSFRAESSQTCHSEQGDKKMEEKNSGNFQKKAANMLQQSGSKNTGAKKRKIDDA
# In short: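 50 nM RECQ1T1 preincubated 15 min with compound in Tris pH 8.0 buffer with MgCl2, DTT, Tween-20 and 2.5 ug/ml poly(dI-dC); started with 200 nM TAMRA/BHQ-2 forked duplex and 2 mM ATP. Unwinding read as fluorescence (525/598 nm), two reads 2 h apart.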
# [8] = biological target: RecQ-like DNA helicase BLM (Homo sapiens) (UniProt P54132); assay: qHTS Validation Assay for Inhibitors of Bloom's syndrome helicase (BLM) (AID 2364); conditions: BLM helicase DNA unwinding, fluorescence, in vitro; series mostly up to 57.1 µM; also: potency is read from the fitted curve at half-maximal effect
# Sequence of RecQ-like DNA helicase BLM (Homo sapiens) (P54132 whole entry, looked up): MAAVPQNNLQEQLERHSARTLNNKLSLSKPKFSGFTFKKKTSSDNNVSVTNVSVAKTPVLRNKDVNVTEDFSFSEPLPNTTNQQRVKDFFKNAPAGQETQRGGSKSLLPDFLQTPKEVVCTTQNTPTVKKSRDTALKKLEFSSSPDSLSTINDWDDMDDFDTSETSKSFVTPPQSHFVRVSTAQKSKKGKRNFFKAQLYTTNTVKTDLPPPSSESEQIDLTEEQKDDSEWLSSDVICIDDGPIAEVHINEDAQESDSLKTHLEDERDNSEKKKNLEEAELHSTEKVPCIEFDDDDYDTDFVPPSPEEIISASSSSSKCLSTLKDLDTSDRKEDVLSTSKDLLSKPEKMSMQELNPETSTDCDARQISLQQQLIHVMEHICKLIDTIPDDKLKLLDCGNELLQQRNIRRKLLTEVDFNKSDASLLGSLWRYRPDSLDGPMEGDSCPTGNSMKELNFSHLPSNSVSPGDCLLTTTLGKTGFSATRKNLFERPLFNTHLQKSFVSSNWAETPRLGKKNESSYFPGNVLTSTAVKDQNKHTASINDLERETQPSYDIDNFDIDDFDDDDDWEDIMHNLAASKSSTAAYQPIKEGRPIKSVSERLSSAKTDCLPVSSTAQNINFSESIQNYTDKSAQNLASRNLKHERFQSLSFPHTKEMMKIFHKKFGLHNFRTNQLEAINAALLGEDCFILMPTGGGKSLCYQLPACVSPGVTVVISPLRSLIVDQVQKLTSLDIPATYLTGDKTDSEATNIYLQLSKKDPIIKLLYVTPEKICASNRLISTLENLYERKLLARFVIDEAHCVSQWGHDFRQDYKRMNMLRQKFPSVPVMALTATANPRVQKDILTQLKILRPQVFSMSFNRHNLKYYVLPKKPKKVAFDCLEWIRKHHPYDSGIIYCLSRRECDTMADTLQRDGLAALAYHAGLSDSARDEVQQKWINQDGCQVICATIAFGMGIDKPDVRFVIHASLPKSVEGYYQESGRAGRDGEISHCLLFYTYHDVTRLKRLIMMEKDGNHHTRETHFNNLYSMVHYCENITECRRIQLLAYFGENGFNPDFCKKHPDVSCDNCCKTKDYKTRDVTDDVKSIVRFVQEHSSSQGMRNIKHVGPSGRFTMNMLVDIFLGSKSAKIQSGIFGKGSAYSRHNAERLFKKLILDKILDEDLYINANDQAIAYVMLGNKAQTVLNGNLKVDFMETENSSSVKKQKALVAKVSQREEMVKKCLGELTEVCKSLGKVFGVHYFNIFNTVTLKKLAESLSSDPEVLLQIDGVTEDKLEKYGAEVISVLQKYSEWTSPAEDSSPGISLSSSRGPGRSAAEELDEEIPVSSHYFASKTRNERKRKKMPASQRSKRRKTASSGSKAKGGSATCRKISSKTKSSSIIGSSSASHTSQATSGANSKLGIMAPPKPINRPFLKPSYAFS
# In short: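 50 nM BLM preincubated 15 min at room temperature with compound in pH 8.0 Tris buffer containing 2.5 ug/ml poly(dI-dC); started with 200 nM TAMRA/BHQ-2 forked duplex and 2 mM ATP (final). Unwinding read as TAMRA fluorescence increase, two reads 2 h apart.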
# [9] = biological target: Lysosomal alpha-glucosidase (Homo sapiens) (UniProt P10253); assay: Confirmation of Inhibitors and Activators of Purified Human alpha-Glucosidase (AID 2115; active = well fitted curve in either direction with a large enough effect); conditions: purified human GAA enzyme activity
# Description: NIH Chemical Genomics Center [NCGC]
# NIH Molecular Libraries Probe Production centers Network [MLPCN]
# Assay Submitter (PI): Wei Zheng
# Alpha-glucosidase is responsible for hydrolysis of terminal, non-reducing 1,4-linked alpha-D-glucose residues with release of alpha-D-glucose. It is a lysosomal hydrolase that is required for the degradation of a small percentage (1-3%) of cellular glycogen in human. Deficiency of this enzyme results in glycogen-storage disease type II (GSDII), also referred to as Pompe disease, an autosomal recessive disorder. Structurally normal glycogen is accumulated in lysosomes and cytoplasm in affected patients, primarily in muscle tissues. Excessive glycogen storage within lysosomes may interrupt normal functioning of other organelles and leads to cellular injury. In turn, this leads to enlargement and dysfunction of the entire organ involved (eg, cardiomyopathy and muscle weakness). […]
# This is a fluorogenic enzyme assay with 4-methylumbelliferyl-alpha-D-[…] as the substrate and human […] as the enzyme preparation. […] 4-methyllumbelliferone, can be excited at 365 nm and emits at 440 nm which can be detected by a standard fluorescence plate reader. […] The AC50 values were determined from concentration-response data modeled with the standard Hill equation. […]
# (6) Detect the assay plate in a ViewLux plate reader (PerkinElmer) with Ex=365 nm and Em=440nm. […]
SMILES,Potency [1],Potency [2],Potency [3],Potency [4],outcome [5],Potency [6],Potency [7],Potency [8],outcome [9]
C[C@@H](NCCc1ccc(O)cc1)[C@@H](O)c1ccc(O)cc1,inactive,inactive,inactive,inactive,inactive,inactive,inactive,inactive,
C=CCN1CCc2c(cc(O)c(O)c2Cl)C(c2ccccc2)C1 (stereo unspecified),12.6 µM (active),10 µM (active),3.55 µM (active),7.08 µM (active),,,,,
NCCS(=O)O,inactive,inactive,inactive,inactive,inactive,inactive,inactive,,
CNc1cc(NS(=O)(=O)c2ccc(N)cc2)nc(NC)n1,inactive,inactive,inactive,inactive,inactive,inactive,inactive,,
C[C@@]1(C2CCCC2)Cc2cc(OCC(=O)O)c(Cl)c(Cl)c2C1=O,inactive,inactive,inactive,inactive,inactive,inactive,inactive,,
C=CCn1c(=O)c2c(nc(-c3ccc(S(=O)(=O)O)cc3)n2C)n(C)c1=O,inactive,inactive,inactive,inactive,inactive,inactive,inactive,,
O=[N+]([O-])c1cccc2cn[nH]c12,inactive,inactive,inactive,inactive,inactive,inactive,inactive,,
O=C(O)c1cc(=O)cc(C(=O)O)[nH]1,inactive,inactive,inactive,inactive,inactive,inactive,inactive,,
NC1CONC1=O (stereo unspecified),inactive,inactive,inactive,inactive,inactive,inactive,inactive,,
CC(=O)NCCc1c[nH]c2ccc(O)cc12,inactive,inactive,inactive,inactive,inactive,inactive,inactive,,
NCC(O)(CS(=O)(=O)O)c1ccc(Cl)cc1 (stereo unspecified),inactive,inactive,inactive,inactive,inactive,inactive,,,
NC/C=C\C(=O)O,inactive,inactive,inactive,inactive,inactive,inactive,inactive,,
CC1C(=O)N(C)C(=O)c2nc[nH]c21 (stereo unspecified),inactive,inactive,inactive,inactive,inactive,inactive,inactive,,
N[C@@H](CCCC(=O)O)C(=O)O,inactive,inactive,inactive,inactive,inactive,inactive,inactive,,
CC(C)Cn1c(=O)n(C)c(=O)c2[nH]cnc21,inactive,inactive,inactive,inactive,inactive,inactive,inactive,inactive,
NC1(C(=O)O)CCCCC1,inactive,inactive,inactive,inactive,inactive,inactive,inactive,,
O=C(O)[C@H]1NCCC[C@H]1C(=O)O,inactive,inactive,inactive,inactive,inactive,inactive,inactive,,
N[C@H](C(=O)O)c1cc(O)cc(O)c1,inactive,inactive,inactive,inactive,inactive,inactive,inactive,,
COc1ccc2c(c1)c(CC(=O)O)c(C)n2C(=O)c1ccccc1,inactive,inactive,inactive,inactive,inactive,inactive,inactive,,
O=C(O)/C=C/c1cnc[nH]1,inactive,inactive,inactive,inactive,inactive,inactive,inactive,,
NC1(C(=O)O)CCc2cc(C(=O)O)ccc21 (stereo unspecified),inactive,inactive,inactive,inactive,inactive,inactive,inactive,,
OC[C@H]1NC[C@@H](O)[C@@H]1O,inactive,inactive,inactive,inactive,inactive,inactive,inactive,inactive,inactive
CC(N)(C(=O)O)c1ccc(C(=O)O)cc1 (stereo unspecified),inactive,inactive,inactive,inactive,inactive,inactive,inactive,,
Cn1ccnc1,inactive,inactive,inactive,inactive,inactive,inactive,inactive,inactive,
N[C@@H](CS(=O)O)C(=O)O,inactive,inactive,inactive,inactive,inactive,inactive,inactive,inactive,
COc1cc(C(O)CO)ccc1O (stereo unspecified),inactive,inactive,inactive,inactive,inactive,inactive,inactive,inactive,
COc1cc(CC(=O)O)ccc1O,inactive,inactive,inactive,inactive,inactive,inactive,inactive,inactive,

SMILES,Potency [1],Potency [2],Potency [3],Potency [4],outcome [5],Potency [6],Potency [7],Potency [8],outcome [9]
O=C(O)C1=CCNCC1,inactive,inactive,inactive,inactive,inactive,inactive,,,
COc1cc(C(O)C(=O)O)ccc1O (stereo unspecified),inactive,inactive,inactive,inactive,inactive,inactive,inactive,,
Cc1ccc([N+](=O)[O-])cc1S(=O)(=O)N(C)C,inactive,inactive,inactive,inactive,inactive,inactive,inactive,inactive,
N[C@@H](Cc1ccc(O)c(I)c1)C(=O)O,inactive,inactive,inactive,inactive,inactive,inactive,inactive,,
CCCc1c(OCCCOc2ccc(OCC(=O)O)cc2)ccc(C(C)=O)c1O,inactive,inactive,inactive,inactive,inactive,inactive,inactive,,
[Li+],inactive,inactive,inactive,inactive,inactive,inactive,inactive,inactive,
N=C(N)c1ccccc1,inactive,inactive,inactive,inactive,inactive,inactive,inactive,,
CO/N=C(\C(=O)N[C@@H]1C(=O)N2C(C(=O)O)=C(CSc3nc(=O)c(O)nn3C)CSC12)c1csc(N)n1 (stereo partly specified),inactive,inactive,inactive,inactive,inactive,inactive,,,
NCCC1CCCC(CCN)N1 (stereo unspecified),inactive,inactive,inactive,inactive,inactive,inactive,inactive,inactive,
CNc1ncnc2c1ncn2[C@H]1C[C@H](OP(=O)(O)O)[C@@H](COP(=O)(O)O)O1,inactive,inactive,inactive,inactive,inactive,inactive,inactive,,
CCCCCC(O)CCCC(=O)O (stereo unspecified),inactive,inactive,inactive,inactive,inactive,inactive,inactive,inactive,
CCCCCCC/C=C\CCCCCCCCC(=O)O,inactive,inactive,inactive,inactive,inactive,31.6 µM (active),,28.2 µM (active),
CCN(CC)CCOC(=O)c1cc(Cl)c(N)cc1OC,inactive,inactive,inactive,inactive,inactive,inactive,,inactive,
CC(C)(C)NCC(O)COc1cccc2[nH]c(=O)[nH]c12 (stereo unspecified),inactive,inactive,inactive,inactive,inactive,inactive,inactive,inactive,
N[C@@H](CCC(=O)N[C@H](CSN=O)C(=O)NCC(=O)O)C(=O)O,inactive,inactive,inactive,inactive,,inactive,,,
O=C(O)C1CN(CCCP(=O)(O)O)CCN1 (stereo unspecified),inactive,inactive,inactive,inactive,inactive,inactive,,inactive,
CC(C)[C@H](NC(=O)OCc1ccccc1)C(=O)N[C@H](C=O)Cc1ccccc1 (Cbz-Val-Phe-aldehyde),8.91 µM (active),4.47 µM (active),2.82 µM (active),5.01 µM (active),,inactive,inactive,,
NCCCCN=C(N)N,inactive,inactive,inactive,inactive,,inactive,inactive,,
C=C(C)C1CC=C(C(=O)O)CC1 (stereo unspecified),inactive,inactive,inactive,inactive,inactive,inactive,,inactive,
NCCCCN,inactive,inactive,inactive,inactive,inactive,inactive,inactive,inactive,
N[C@H](C(=O)O)[C@H](O)C(=O)O,inactive,inactive,inactive,inactive,,inactive,inactive,,
COc1ccc2c(c1)CCC1C2CC[C@@]2(C)C1CC[C@@H]2NCCCCCCN1C(=O)C=CC1=O (stereo partly specified),inactive,inactive,inactive,inactive,inactive,inactive,inactive,inactive,
NC(=O)CNCCC(c1ccccc1)c1ccccc1,inactive,4.47 µM (active),2.24 µM (active),inactive,,inactive,inactive,,
NC(Cc1cccc(-c2ccccc2CP(=O)(O)O)c1)C(=O)O (stereo unspecified),inactive,inactive,inactive,inactive,inactive,inactive,inactive,inactive,
CC(C)NC[C@H](O)COc1ccc(CC(N)=O)cc1,inactive,inactive,inactive,inactive,,inactive,,,
CC(N)(Cc1ccc(O)cc1)C(=O)O (stereo unspecified),inactive,inactive,inactive,inactive,inactive,inactive,11.2 µM (active),inactive,
COc1ccc(-c2ccc(N)[n+](CCCC(=O)O)n2)cc1,inactive,inactive,inactive,inactive,inactive,inactive,,inactive,
